# Measured values taken from PubChem BioAssay AID1159580 (chemical genetic matrix, 2015).
# Values joined by “and” are separate entries in the source; they are usually repeats but may differ in a detail not shown here. Equal entries are not always repeated. Screen size: about 5,500 compounds; about 2,000 (36%) were called active. Roughly 18% stayed inconclusive and do not appear here. The list shows a part of the results. Values without a mark were called inactive. Cut-off read from the data, not from the text of the source: active = normalized growth mostly below about 0.91 (no sharp cut-off); inconclusive = no clear call, values can overlap the other calls; inactive = mostly above about 0.92.
# Assay: chemical genetic growth profiling, strain panel (AID 1159580);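 note: tested at 20 µM; growth read once vehicle control cultures reached saturation at 30 °C; 1 = growth at the plate median or of vehicle wells; lower values mean less growth of the strain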
# Conditions: growth OD
smiles,measurement,setting,value
COc1ccc2cc([C@H](C)C(=O)O)ccc2c1,normalized growth,"S. cerevisiae deletion strains, locus YJR075W, strain HOC1, stronger effect = lower value",1.01 and 0.988
same,normalized growth,"S. cerevisiae deletion strains, locus YKL009W, strain mrt4, stronger effect = lower value",0.916
same,normalized growth,"S. cerevisiae deletion strains, locus YKL068W, stronger effect = lower value",0.983
same,normalized growth,"S. cerevisiae deletion strains, locus YKL085W, strain MDH1 (second series), stronger effect = lower value",0.977
same,normalized growth,"S. cerevisiae deletion strains, locus YKL085W, strain MDH1, stronger effect = lower value",0.977
same,normalized growth,"S. cerevisiae deletion strains, locus YKL160W, strain elf1, stronger effect = lower value",0.988
same,normalized growth,"S. cerevisiae deletion strains, locus YKL190W, strain CNB1, stronger effect = lower value",1
same,normalized growth,"S. cerevisiae deletion strains, locus YKR001C, strain vps1, stronger effect = lower value",0.943
same,normalized growth,"S. cerevisiae deletion strains, locus YKR026C, strain gcn3, stronger effect = lower value",0.983
same,normalized growth,"S. cerevisiae deletion strains, locus YKR091W, strain srl3, stronger effect = lower value",0.982
same,normalized growth,"S. cerevisiae deletion strains, locus YLL001W, strain dnm1, stronger effect = lower value",0.982
same,normalized growth,"S. cerevisiae deletion strains, locus YLL026W, stronger effect = lower value",0.997
same,normalized growth,"S. cerevisiae deletion strains, locus YLL041C, strain sdh2, stronger effect = lower value",0.971
same,normalized growth,"S. cerevisiae deletion strains, locus YLR027C, strain aat2, stronger effect = lower value",0.971
same,normalized growth,"S. cerevisiae deletion strains, locus YLR039C, strain RIC1, stronger effect = lower value",0.929
same,normalized growth,"S. cerevisiae deletion strains, locus YLR058C, strain SHM2, stronger effect = lower value",1.01
same,normalized growth,"S. cerevisiae deletion strains, locus YLR102C, strain apc9, stronger effect = lower value",0.986
same,normalized growth,"S. cerevisiae deletion strains, locus YLR113W, strain HOG1, stronger effect = lower value",0.757 (active)
same,normalized growth,"S. cerevisiae deletion strains, locus YLR221C, strain rsa3, stronger effect = lower value",0.993
same,normalized growth,"S. cerevisiae deletion strains, locus YLR258W, strain gsy2, stronger effect = lower value",0.982
same,normalized growth,"S. cerevisiae deletion strains, locus YLR262C, strain YPT6 (second series), stronger effect = lower value",0.944
same,normalized growth,"S. cerevisiae deletion strains, locus YLR262C, strain YPT6, stronger effect = lower value",0.903
same,normalized growth,"S. cerevisiae deletion strains, locus YLR268W, strain sec22, stronger effect = lower value",1.05
same,normalized growth,"S. cerevisiae deletion strains, locus YLR320W, strain mms22, stronger effect = lower value",0.955
same,normalized growth,"S. cerevisiae deletion strains, locus YLR330W, strain CHS5, stronger effect = lower value",0.997
same,normalized growth,"S. cerevisiae deletion strains, locus YLR342W, strain FKS1 (second series), stronger effect = lower value",0.98
same,normalized growth,"S. cerevisiae deletion strains, locus YLR342W, strain FKS1, stronger effect = lower value",0.967
same,normalized growth,"S. cerevisiae deletion strains, locus YLR357W, strain rsc2, stronger effect = lower value",0.963
same,normalized growth,"S. cerevisiae deletion strains, locus YLR370C, strain arc18, stronger effect = lower value",0.971
same,normalized growth,"S. cerevisiae deletion strains, locus YLR371W, strain rom2, stronger effect = lower value",0.989
same,normalized growth,"S. cerevisiae deletion strains, locus YLR384C, strain iki3, stronger effect = lower value",0.976
same,normalized growth,"S. cerevisiae deletion strains, locus YLR418C, strain cdc73, stronger effect = lower value",0.971
same,normalized growth,"S. cerevisiae deletion strains, locus YML016C, strain PPZ1, stronger effect = lower value",1
same,normalized growth,"S. cerevisiae deletion strains, locus YML032C, strain rad52, stronger effect = lower value",1
same,normalized growth,"S. cerevisiae deletion strains, locus YML120C, strain ndi1, stronger effect = lower value",0.99
same,normalized growth,"S. cerevisiae deletion strains, locus YML124C, strain tub3, stronger effect = lower value",0.992
same,normalized growth,"S. cerevisiae deletion strains, locus YMR058W, strain fet3, stronger effect = lower value",0.969
same,normalized growth,"S. cerevisiae deletion strains, locus YMR078C, strain ctf18, stronger effect = lower value",0.977
same,normalized growth,"S. cerevisiae deletion strains, locus YMR125W, strain sto1, stronger effect = lower value",0.972
same,normalized growth,"S. cerevisiae deletion strains, locus YMR129W, stronger effect = lower value",0.96
same,normalized growth,"S. cerevisiae deletion strains, locus YMR205C, strain PFK2, stronger effect = lower value",0.974
same,normalized growth,"S. cerevisiae deletion strains, locus YMR223W, strain ubp8, stronger effect = lower value",0.963
same,normalized growth,"S. cerevisiae deletion strains, locus YMR231W, strain pep5, stronger effect = lower value",0.987
same,normalized growth,"S. cerevisiae deletion strains, locus YMR263W, strain SAP30, stronger effect = lower value",1.01 and 0.996
same,normalized growth,"S. cerevisiae deletion strains, locus YMR307W, strain GAS1, stronger effect = lower value",0.955
same,normalized growth,"S. cerevisiae deletion strains, locus YNL067W, strain RPL9B, stronger effect = lower value",1.02
same,normalized growth,"S. cerevisiae deletion strains, locus YNL071W, strain lat1, stronger effect = lower value",0.96
same,normalized growth,"S. cerevisiae deletion strains, locus YNL128W, strain TEP1, stronger effect = lower value",0.996 and 0.976
same,normalized growth,"S. cerevisiae deletion strains, locus YNL153C, strain GIM3, stronger effect = lower value",1.02 and 1.01
same,normalized growth,"S. cerevisiae deletion strains, locus YNL175C, strain NOP13, stronger effect = lower value",0.964
same,normalized growth,"S. cerevisiae deletion strains, locus YNL183C, strain NPR1, stronger effect = lower value",0.88
same,normalized growth,"S. cerevisiae deletion strains, locus YNL197C, strain WHI3, stronger effect = lower value",0.963
same,normalized growth,"S. cerevisiae deletion strains, locus YNL209W, strain ssb2, stronger effect = lower value",0.978
same,normalized growth,"S. cerevisiae deletion strains, locus YNL224C, strain SQS1, stronger effect = lower value",0.978
same,normalized growth,"S. cerevisiae deletion strains, locus YNL233W, strain BNI4, stronger effect = lower value",1.02
same,normalized growth,"S. cerevisiae deletion strains, locus YNL248C, strain rpa49, stronger effect = lower value",0.977
same,normalized growth,"S. cerevisiae deletion strains, locus YNL250W, strain rad50, stronger effect = lower value",0.928
same,normalized growth,"S. cerevisiae deletion strains, locus YNL271C, strain bni1, stronger effect = lower value",0.938
same,normalized growth,"S. cerevisiae deletion strains, locus YNL298W, strain CLA4, stronger effect = lower value",0.848 (active)
same,normalized growth,"S. cerevisiae deletion strains, locus YNL307C, strain MCK1, stronger effect = lower value",0.98
same,normalized growth,"S. cerevisiae deletion strains, locus YNL322C, strain KRE1 (second series), stronger effect = lower value",0.938
same,normalized growth,"S. cerevisiae deletion strains, locus YNL322C, strain KRE1, stronger effect = lower value",1.01 and 0.995
same,normalized growth,"S. cerevisiae deletion strains, locus YNR049C, strain mso1, stronger effect = lower value",0.972
same,normalized growth,"S. cerevisiae deletion strains, locus YNR052C, strain pop2, stronger effect = lower value",0.969
same,normalized growth,"S. cerevisiae deletion strains, locus YOL006C, strain TOP1, stronger effect = lower value",1.06
same,normalized growth,"S. cerevisiae deletion strains, locus YOL012C, strain htz1",1.17
same,normalized growth,"S. cerevisiae deletion strains, locus YOL147C, strain pex11, stronger effect = lower value",0.994
same,normalized growth,"S. cerevisiae deletion strains, locus YOR001W, strain rrp6, stronger effect = lower value",0.957
same,normalized growth,"S. cerevisiae deletion strains, locus YOR061W, strain CKA2, stronger effect = lower value",1
same,normalized growth,"S. cerevisiae deletion strains, locus YOR069W, strain VPS5, stronger effect = lower value",1
same,normalized growth,"S. cerevisiae deletion strains, locus YOR070C, strain gyp1, stronger effect = lower value",0.978
same,normalized growth,"S. cerevisiae deletion strains, locus YOR080W, strain dia2, stronger effect = lower value",0.976
same,normalized growth,"S. cerevisiae deletion strains, locus YOR083W, strain WHI5 (second series), stronger effect = lower value",0.972
same,normalized growth,"S. cerevisiae deletion strains, locus YOR083W, strain WHI5, stronger effect = lower value",1.01
same,normalized growth,"S. cerevisiae deletion strains, locus YOR106W, strain vam3, stronger effect = lower value",0.978
same,normalized growth,"S. cerevisiae deletion strains, locus YOR136W, strain idh2, stronger effect = lower value",0.993
same,normalized growth,"S. cerevisiae deletion strains, locus YOR144C, strain elg1, stronger effect = lower value",0.995
same,normalized growth,"S. cerevisiae deletion strains, locus YOR184W, strain ser1, stronger effect = lower value",0.958
same,normalized growth,"S. cerevisiae deletion strains, locus YOR231W, strain MKK1, stronger effect = lower value",0.898
same,normalized growth,"S. cerevisiae deletion strains, locus YOR265W, strain rbl2, stronger effect = lower value",0.994
same,normalized growth,"S. cerevisiae deletion strains, locus YOR270C, strain vph1, stronger effect = lower value",0.938
same,normalized growth,"S. cerevisiae deletion strains, locus YOR290C, strain snf2, stronger effect = lower value",0.937
same,normalized growth,"S. cerevisiae deletion strains, locus YOR316C, strain cot1, stronger effect = lower value",0.999
same,normalized growth,"S. cerevisiae deletion strains, locus YPL051W, strain arl3, stronger effect = lower value",0.994
same,normalized growth,"S. cerevisiae deletion strains, locus YPL055C, strain LGE1, stronger effect = lower value",0.99 and 0.992
same,normalized growth,"S. cerevisiae deletion strains, locus YPL078C, strain atp4, stronger effect = lower value",0.979
same,normalized growth,"S. cerevisiae deletion strains, locus YPL106C, strain sse1, stronger effect = lower value",0.994
same,normalized growth,"S. cerevisiae deletion strains, locus YPL240C, strain hsp82, stronger effect = lower value",0.993
same,normalized growth,"S. cerevisiae deletion strains, locus YPL241C, strain CIN2, stronger effect = lower value",1
same,normalized growth,"S. cerevisiae deletion strains, locus YPL256C, strain CLN2, stronger effect = lower value",0.807 (active)
same,normalized growth,"S. cerevisiae deletion strains, locus YPR119W, strain clb2, stronger effect = lower value",0.977
same,normalized growth,"S. cerevisiae deletion strains, locus YPR141C, strain kar3, stronger effect = lower value",0.961
same,normalized growth,"S. cerevisiae deletion strains, locus YPR163C, strain tif3, stronger effect = lower value",0.987
same,normalized growth,"S. cerevisiae deletion strains, locus YPR167C, strain met16, stronger effect = lower value",0.986
same,normalized growth,"S. cerevisiae deletion strains, strain wtn01, stronger effect = lower value",1.01
same,normalized growth,"S. cerevisiae strains, strain wild type, stronger effect = lower value",1
